# Assay outcomes (PubChem BioAssay)
# Giardia killer: Small Molecules that selectively kill Giardia lamblia: qHTS; Giardia lamblia trophozoite viability; 0.15% of 340,000 active; activity change, % at 7.66 µM, hits read low; in the data active = activity change below about -80%; inconclusive = between about -30% and that limit;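 also: parasites exposed to compound for two days anaerobically before the ATP read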
#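 Viability, read as ATP luminescence: trophozoites at 100 cells/well, compound added, 48 hrs anaerobic at 37 deg C, then 15-30 min room-temperature development before reading.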
# IL-1B inflam inh: qHTS for Inhibitors of Inflammasome Signaling: IL-1-beta AlphaLISA Primary Screen; 4.7% of 360,000 active; activity change, % at 57.5 µM; AID 743279, 2014; THP-1 LPS/ATP IL-1B secretion, AlphaLISA, 16 h; stronger effect = lower value; in the data active = activity change below about -50%; inconclusive = mostly about -30% to -49%
#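 Secreted IL-1B measured by AlphaLISA bead assay after 16 h compound exposure of THP-1 cells; compounds (final up to 57.5 uM) added 1 h before LPS (250 ng/mL) and ATP (1.25 mM) stimulation; lower signal means less secretion.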
# DT40 TDP1 CPT: qHTS for Inhibitors of human tyrosyl-DNA phosphodiesterase 1 (TDP1): qHTS in cells in presence of CPT; chicken DT40 Tdp1-/-;hTDP1 cells + 20 nM CPT, ATP luminescence, 48 h; Potency, µM (highest dose often 46.2 µM), actives largely listed as inhibitors; 12% of 420,000 active; also: nearly all actives have a fitted effect of over 55% in size
#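 Cell growth measured by CellTiter-Glo luminescence after a minimum 48 h, 37 C compound exposure with 20 nM CPT in Tdp1-knockout DT40 cells stably expressing hTDP1, seeded 400/well; qHTS titration format.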
# TDP1 block: qHTS Assay for Inhibitors of Tyrosyl-DNA Phosphodiesterase (TDP1); Tyrosyl-DNA phosphodiesterase 1 (Homo sapiens), Q9NUW8; recombinant TDP1, AlphaScreen DNA substrate cleavage; Potency, µM (highest dose often 130 µM), most hits filed as inhibitors; 0.28% of 350,000 active; also: nearly all actives have a fitted effect of over 40% in size
# Target sequence (Q9NUW8 whole entry, looked up): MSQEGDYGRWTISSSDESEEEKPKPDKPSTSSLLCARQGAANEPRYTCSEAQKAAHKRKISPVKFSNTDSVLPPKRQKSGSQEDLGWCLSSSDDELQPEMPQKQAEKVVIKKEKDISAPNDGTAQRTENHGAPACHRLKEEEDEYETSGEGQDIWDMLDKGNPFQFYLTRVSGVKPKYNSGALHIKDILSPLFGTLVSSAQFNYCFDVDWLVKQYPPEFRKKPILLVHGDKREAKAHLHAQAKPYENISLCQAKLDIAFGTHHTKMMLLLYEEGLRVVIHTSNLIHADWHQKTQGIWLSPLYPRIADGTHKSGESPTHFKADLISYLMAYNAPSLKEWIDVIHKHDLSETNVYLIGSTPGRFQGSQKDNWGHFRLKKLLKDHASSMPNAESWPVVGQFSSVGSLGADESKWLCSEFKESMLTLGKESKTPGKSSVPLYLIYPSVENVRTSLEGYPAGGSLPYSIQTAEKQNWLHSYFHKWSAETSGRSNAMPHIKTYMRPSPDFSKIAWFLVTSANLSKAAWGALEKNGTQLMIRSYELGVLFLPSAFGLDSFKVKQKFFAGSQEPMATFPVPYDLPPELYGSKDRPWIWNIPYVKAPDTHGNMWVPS
#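 Here, a 5' biotin and 3' phosphotyrosine-FITC DNA oligonucleotide reports Tdp1 activity: intact substrate bridges AlphaScreen beads, while cleavage leaves a 3' phosphate and drops signal. All incubations at room temperature.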
# DT40 TDP1 no CPT: qHTS for Inhibitors of human tyrosyl-DNA phosphodiesterase 1 (TDP1): qHTS in cells in absence of CPT | DT40 Tdp1-/- hTDP1 cells, no CPT, ATP luminescence, 48 h | Potency, µM (series often up to 46.2 µM), hits mostly inhibitors | 15% of 420,000 active | AID 686978, 2013; also: nearly all actives have a fitted effect of over 55% in size
#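 Readout: luminescence from CellTiter-Glo after 30 min in the dark at RT. Cells: DT40 Tdp1-/- with stable hTDP1, 400/well. Exposure: compounds alone, ≥48 hr, 37 °C.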
# ELG1 repair inh: qHTS screen for small molecules that inhibit ELG1-dependent DNA repair in human embryonic kidney (HEK293T) cells expressing luciferase-tagged ELG1; Potency, µM (highest dose often 46.1 µM), usual class: inhibitors; HEK293T ELG1-luciferase reporter, luminescence, 16 h; DNA damage induced by 5-fluorouridine; 2.3% of 330,000 active; also: nearly all actives have a fitted effect of over 55% in size
#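 5-Fluorouridine DNA damage + compound/DMSO, 2,000 cells/well, 16 h, 37 °C/5% CO2. ONE-Glo, 30 min RT, luminescence. Readout = decrease in reporter signal.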
# A number is an active result; . = inactive; ? = inconclusive; / = not tested or not shown; [ ] = another dose, or the depositor's remark. Compounds with a hit are over-represented: about 19% of the library has one in this group of screens. Unless noted, calls follow the shape of the dose curve; as a rule, active = well fitted curve in the direction sought with a large enough effect; inconclusive = small, poorly fitted or top-dose-only effect, or another doubt; inactive = no such curve, though single readings can be large; an effect the other way counts as inactive or inconclusive.
SMILES,Giardia killer,IL-1B inflam inh,DT40 TDP1 CPT,TDP1 block,DT40 TDP1 no CPT,ELG1 repair inh
Cc1ccc(-c2noc(CCC(=O)N(C)c3ccccc3C)n2)cc1,.,.,?,.,15µM,?
CCOc1ccc(/C=N/Nc2ccccn2)cc1OC,.,.,.,.,?,?
CS(=O)(=O)c1ccccc1C(=O)Nc1cccc2ncccc12,.,.,.,.,.,.
O=C(Nc1ccccc1Cl)[C@H](CSCc1ccccc1)N1Cc2ccccc2C1=O,/,/,?,.,?,/
COc1ccc(NC(=S)N2CCC(C(=O)c3ccc(C)cc3)CC2)cc1,.,.,?,/,8.2µM,.
O=C(Nc1ccccc1)N(Cc1ccc(F)cc1)c1ccccn1,/,/,?,.,?,/
C[C@H]1CCC[C@@]2(O[C@H](CCO)C[C@@H](O)[C@@H]2O)O1,.,.,.,/,.,/
Cc1cnc(NC(=O)c2cc3c(s2)CCCC3)s1,?,.,.,.,.,?
CCC1=C2CC[C@H]3C(=O)NC(=O)[C@H]3[C@H]2[C@@]2(C)C(=O)N(CC3CC3)C(=O)N2C1=O,/,/,/,.,/,/
C=CCOc1ccc(C2/C(=C(/O)c3ccc4c(c3)CC(C)O4)C(=O)C(=O)N2CCCN2CCOCC2)cc1 (stereo not given),.,.,?,.,?,.
Nc1nc(=S)c2ncn(C3OC(CO)CC3O)c2[nH]1 (stereo not given),.,.,.,/,12µM,/
Cc1cccn2cc(COc3ccc(-c4ccccc4)cc3)nc12,.,.,.,.,12µM,?
CCn1c(SCC(=O)Nc2cc(C)on2)nc2c([nH]c3ccccc32)c1=O,.,.,?,.,18µM,.
O=C(CSc1nccn1Cc1ccc(Cl)cc1)Nc1ccc2c(c1)OCCO2,/,/,.,.,.,/
Cc1ccc(Cl)cc1N1CCN(S(=O)(=O)c2c(C(=O)N3CCOCC3)c(C)n(C)c2C)CC1,.,.,?,.,?,?
COc1c(CO)cc(CO)cc(CO)c1=O,/,/,.[9.04 µM],.,.[9.04 µM],/
COc1c2c(cc3c1C(CC(O)Cc1ccccc1)N(C)CC3)OCO2 (stereo not given),.,.,?,/,10µM,.
CC(C)C[C@@H]1COc2cc(N3CC[C@H](O)C3)ccc2S(=O)(=O)N1,/,.,.,/,.,/
Cc1cc(C)n(CC(C)NCc2cn[nH]c2-c2ccc(C)c(C)c2)n1 (stereo not given),.,.,.,.,.,.
Cc1cc(C)n2cc(CSc3nnc(-c4ccccc4)c(-c4ccccc4)n3)nc2n1,.,.,21µM,/,23µM,/
O=C(COc1ccc(F)cc1)NCc1ccc2c(c1)CCN2C(=O)c1ccccc1,/,/,.,.,.,/
CCO[C@H]1OC(C(=O)NCc2nc3ccccc3[nH]2)=C[C@@H](c2ccc(C(F)(F)F)cc2)[C@@H]1CCCO,.,?,?,.,16µM,.
O/C(=C\c1nc2ccccc2nc1/C=C(\O)c1ccccc1)c1ccccc1,?,-98,?,.,?,?
CC(C)CCNC(=O)c1cnc2sc(N3CCCCCC3)nn2c1=O,/,/,16µM,.,21µM,/
CCCCN(CC)CCCNC(=O)c1ccc2c(c1)NC(=O)CN2C,/,/,.,.,.,/
SMILES,Giardia killer,IL-1B inflam inh,DT40 TDP1 CPT,TDP1 block,DT40 TDP1 no CPT,ELG1 repair inh
O=C1COc2ccccc2C(c2nc3ccccc3[nH]2)N1Cc1ccccc1 (stereo not given),/,.,?,/,16µM,/
CCCCNc1nc2sc3c(c2c(=O)n1-c1cccc(Cl)c1)CCN(C)C3,.,.,21µM,/,16µM,?
N#CCCN=C(NS(=O)(=O)c1ccccc1)c1ccccc1,.,.,.,.,.,.
Cc1ccccc1NC1=C(Cl)C(=O)OC1OC(=O)c1ccccc1C (stereo not given),.,-83.2,?,.,?,.
O=C(Nc1ccc(Cl)cc1)c1csc([C@@H]2O[C@H](CO)[C@@H](O)[C@H]2O)n1,/,.,?,/,?,/
COc1cc2c(cc1OC)C(C)N(C(=O)/C=C/c1cc(OC)c(OC)c(OC)c1)CC2 (stereo not given),.,.,14.6µM,/,8.2µM,18.3µM
CN1C(=O)Cc2cc(S(=O)(=O)CCC(=O)Nc3cccc(C(F)(F)F)c3)ccc21,/,/,.,.,.,/
Cc1nc2ccc(NC(=O)CSc3ccccc3)cc2s1,.,.,?,.,?,?
COc1ccc(CNC(=O)CNC(c2ccccc2)c2ccccc2)cc1OC,.,.,.,.,7.3µM,.
Cc1ccc(C)c(NC(=O)c2cc(S(=O)(=O)NCc3ccccc3)ccc2F)c1,/,/,?,.,?,/
CCOC(=O)c1cccc(NC(=O)C2CCCN(c3nnc(C)c4c(C)n(-c5ccccc5)nc34)C2)c1 (stereo not given),/,/,13µM,.,9.2µM,/
Cc1cccn2c(=O)c3cc(C(=O)NCC4CCCO4)c(=N)n(Cc4cccnc4)c3nc12 (stereo not given),.,.,18.4µM,.,25.9µM,.
NS(=O)(=O)c1ccc(CCNC(=O)c2cccc(S(=O)(=O)N3CCc4ccccc43)c2)cc1,/,.,?,/,?,/
CCOC(=O)c1c(C2CC2)csc1NC(=O)COC(=O)c1ccc[n+]([O-])c1,.,.,.,.,?,.
O=C(CSc1nc(-c2ccccc2)cn1-c1ccccc1F)Nc1ccc(F)cc1,/,/,18µM,.,?,/
Cc1ccc(N=c2oc3cc(O)ccc3cc2C(N)=O)cc1,.,?,8.2µM,.,7.3µM,?
Cc1ncc([N+](=O)[O-])n1CCOC(=O)Nc1ccc([N+](=O)[O-])cc1,-83,.,.,.,.,.
Cc1cccc(NC(=O)CSc2nc3c([nH]c4ccccc43)c(=O)n2C)c1C,/,/,?,.,?,/
O=C(CC1C[C@H](C(=O)N2CCCCC2)[C@@]2(CCc3ccccc3)c3[nH]c4ccccc4c3CCN2C1=O)NCCCn1ccnc1 (stereo not given in full),.,?,?,.,?,.
COc1ccc(S(=O)(=O)c2c(Nc3ccccc3F)sc(C(=O)c3cccc(OC)c3)c2N)cc1,/,/,5.2µM,.,6.5µM,/
COc1ccc(N(CC(=O)NCc2ccco2)C(=O)CCC(=O)Nc2ccccn2)cc1,.,.,.,.,.,.
Clc1ccccc1CN(Cc1ccccc1)c1ncnc2nc[nH]c12,.,-84,.,.,.,.
